Assay results taken from PubChem BioAssay.
Values joined by “and” are separate entries in the source; they are usually repeats but may differ in a detail not shown here. Equal values may be shown once.

target: Neurogenic locus notch homolog protein 2 (Homo sapiens) (UniProt Q04721); experiment: Notch2 binders on small-molecule microarrays, primary screen, biochemical, small-molecule microarray, 635 nm fluorescence, stem cell growth factors (AID 1073); settings: Notch2 binding, higher = more signal
Sequence (Q04721 whole entry, looked up): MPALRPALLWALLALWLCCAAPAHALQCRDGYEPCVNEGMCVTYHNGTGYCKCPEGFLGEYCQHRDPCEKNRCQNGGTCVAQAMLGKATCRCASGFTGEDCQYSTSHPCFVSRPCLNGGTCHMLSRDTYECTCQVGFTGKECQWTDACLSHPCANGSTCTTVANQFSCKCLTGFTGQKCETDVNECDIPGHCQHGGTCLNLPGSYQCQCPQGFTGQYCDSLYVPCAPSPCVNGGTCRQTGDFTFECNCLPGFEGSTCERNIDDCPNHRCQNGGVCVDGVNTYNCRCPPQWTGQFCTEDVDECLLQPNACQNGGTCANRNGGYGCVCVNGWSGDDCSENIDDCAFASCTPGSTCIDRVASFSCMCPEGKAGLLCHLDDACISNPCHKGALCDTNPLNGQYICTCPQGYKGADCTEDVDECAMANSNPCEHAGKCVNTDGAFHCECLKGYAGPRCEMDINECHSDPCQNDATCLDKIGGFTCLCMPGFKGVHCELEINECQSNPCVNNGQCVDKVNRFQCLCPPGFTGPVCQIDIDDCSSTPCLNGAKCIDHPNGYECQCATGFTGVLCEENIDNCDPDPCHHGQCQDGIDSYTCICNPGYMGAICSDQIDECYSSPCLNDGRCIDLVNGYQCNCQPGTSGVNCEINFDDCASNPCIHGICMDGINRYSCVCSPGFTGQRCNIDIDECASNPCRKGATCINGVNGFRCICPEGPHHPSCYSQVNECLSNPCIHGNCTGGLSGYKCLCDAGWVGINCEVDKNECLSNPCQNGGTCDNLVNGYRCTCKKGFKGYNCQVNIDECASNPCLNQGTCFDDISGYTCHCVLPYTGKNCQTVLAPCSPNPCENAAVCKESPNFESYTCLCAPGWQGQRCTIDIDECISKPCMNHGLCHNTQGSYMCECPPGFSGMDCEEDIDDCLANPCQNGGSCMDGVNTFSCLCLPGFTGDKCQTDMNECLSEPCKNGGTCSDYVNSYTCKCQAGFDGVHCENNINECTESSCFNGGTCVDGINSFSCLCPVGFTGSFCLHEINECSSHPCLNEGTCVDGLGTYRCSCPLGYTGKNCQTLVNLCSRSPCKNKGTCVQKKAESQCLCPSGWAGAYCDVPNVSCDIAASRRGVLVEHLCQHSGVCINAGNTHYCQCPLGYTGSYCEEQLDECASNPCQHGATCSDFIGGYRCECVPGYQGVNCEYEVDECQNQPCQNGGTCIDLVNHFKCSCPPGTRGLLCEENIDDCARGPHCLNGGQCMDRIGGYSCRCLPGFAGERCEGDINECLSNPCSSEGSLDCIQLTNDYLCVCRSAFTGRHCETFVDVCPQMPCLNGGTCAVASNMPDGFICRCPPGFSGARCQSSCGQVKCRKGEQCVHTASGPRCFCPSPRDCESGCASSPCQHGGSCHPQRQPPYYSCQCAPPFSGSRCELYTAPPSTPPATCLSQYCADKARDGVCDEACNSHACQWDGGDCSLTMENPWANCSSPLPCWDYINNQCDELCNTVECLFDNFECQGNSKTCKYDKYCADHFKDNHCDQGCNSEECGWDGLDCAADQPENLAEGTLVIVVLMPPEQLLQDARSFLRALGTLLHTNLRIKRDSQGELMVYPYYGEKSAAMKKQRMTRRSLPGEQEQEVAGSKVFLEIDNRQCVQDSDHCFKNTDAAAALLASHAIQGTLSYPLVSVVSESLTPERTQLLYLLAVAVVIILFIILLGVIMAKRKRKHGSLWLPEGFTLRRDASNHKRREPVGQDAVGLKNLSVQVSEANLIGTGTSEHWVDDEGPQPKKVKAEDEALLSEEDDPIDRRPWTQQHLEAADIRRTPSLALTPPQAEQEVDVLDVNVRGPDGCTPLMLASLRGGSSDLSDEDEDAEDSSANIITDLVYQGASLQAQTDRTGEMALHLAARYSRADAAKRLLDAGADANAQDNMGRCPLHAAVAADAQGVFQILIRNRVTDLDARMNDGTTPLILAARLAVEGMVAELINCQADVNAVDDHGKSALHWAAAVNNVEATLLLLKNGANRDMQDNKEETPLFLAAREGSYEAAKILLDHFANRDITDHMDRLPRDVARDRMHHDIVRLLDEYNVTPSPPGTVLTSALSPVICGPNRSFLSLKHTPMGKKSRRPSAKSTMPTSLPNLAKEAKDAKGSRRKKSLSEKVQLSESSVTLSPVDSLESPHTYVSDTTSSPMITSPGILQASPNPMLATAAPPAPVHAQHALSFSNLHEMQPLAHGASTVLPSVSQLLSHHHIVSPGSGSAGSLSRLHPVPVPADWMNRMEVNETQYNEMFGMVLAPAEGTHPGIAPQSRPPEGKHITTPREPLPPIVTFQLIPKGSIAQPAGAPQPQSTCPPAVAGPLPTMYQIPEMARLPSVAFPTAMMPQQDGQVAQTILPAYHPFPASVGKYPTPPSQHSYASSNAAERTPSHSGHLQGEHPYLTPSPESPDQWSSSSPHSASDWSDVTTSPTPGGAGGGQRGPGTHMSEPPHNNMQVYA

SMILES | composite z-score
C=CCN(CCCC)C(=O)C1N(c2ccc(CCO)cc2)C(=O)C2C(C(=O)O)C3C=CC21O3 (stereo not given) | -1.32 and -0.91
COC(=O)C1=C(C)N(Cc2ccccc2)C2=C3C(=O)N(c4ccccc4)C(=O)[C@@H]3[C@@](O)(C(=O)OC)C(=O)N2[C@@H]1c1ccccc1 | 0.897 and 1.21
CCC[C@@H]1C[C@@]1(CCC)[C@@H](NC(=O)c1ccc(-c2ccccc2)cc1)c1cccc(Cl)c1 | -1.01 and 1.53
C=CCN(C(=O)C(c1cccs1)N(C(=O)/C=C\C(=O)O)c1ccc(CCO)cc1)C(C)(C)C (stereo not given) | -0.898 and -1.52
C=CCN(Cc1ccccc1)C(=O)C1N(CCCCCCO)C(=O)C2C(C(=O)O)C3C=CC21O3 (stereo not given) | -1.18 and -1.23
COc1ccc(COC(=O)NN=C2C[C@@H](O)[C@@H](O)[C@@H]3[C@@H]4C(=O)N(C(C)(C)C)C(=O)[C@@H]4CC[C@H]23)cc1 | 0.29
O=C1NC(=O)C2C1C=CC(C(O)c1ccc([N+](=O)[O-])cc1)N2Nc1ccc(Cl)cc1Cl (stereo not given) | 1.13 and 0.991
COC(=O)C1=C(C)N(Cc2ccccc2)C2=C3C(=O)CCC[C@@H]3[C@@](O)(C(=O)OC)C(=O)N2[C@@H]1c1ccccc1 | 0.723 and 0.6
C[N+](C)(C)CCCCNC(=O)[C@H]1C[C@H]2C(=O)N[C@@H](CCCC[N+](C)(C)C)C(=O)N2[C@H]1c1cccc(OCCO)c1 | -0.0613 and 0.622
C=CCN(CCCCC)C(=O)C1N(c2ccc(CCO)cc2)C(=O)C2C(C(=O)O)C3C=CC21O3 (stereo not given) | -2.12 and -2.03
CC(C)C(=O)N[C@@H]1CCCN1C(=O)C=Cc1ccccc1 | 0.99
C[C@@H](ON=C1[C@H]2CCn3c(=O)n(-c4ccccc4)c(=O)n3[C@H]2[C@H](O)[C@@H]2O[C@H]12)c1cn([C@H](CO)Cc2ccccc2)nn1 | 0.308
C=CCN1C(=O)[C@]2(O[C@H](CCn3cc(CCO)nn3)[C@@H]([Si](C)(C)c3ccc(OC)cc3)[C@@H]2C)c2cc(N3C(=O)c4cccc5cccc3c45)ccc21 | 0.285 and 0.226
COC(=O)[C@@]1(Cc2ccc(F)cc2)[C@H]2c3cc(C(=O)N4CCCC4)n(Cc4c(CO)[nH]cc(C)c4=O)c3C[C@H]2CN1C(=O)c1ccccc1 | 1.43 and 1.42
C=CCN(CCCCC)C(=O)C1N(c2c(Cl)cccc2CO)C(=O)C2C(C(=O)O)C3C=CC21O3 (stereo not given) | -2.36 and -1.86
C=CCN(C(=O)C1N(c2c(Cl)cccc2CO)C(=O)C2C(C(=O)O)C3C=CC21O3)C(C)(C)C (stereo not given) | -0.872 and -1.15
COC(=O)[C@@]1(Cc2ccc(OC)cc2)[C@H]2c3cc(C(=O)N(C)C)n(Cc4ccc(O)c(OC)c4)c3C[C@H]2CN1C(=O)c1ccccc1 | 1.64 and 1.68
C=CCN(C(=O)C1N(C(C)(C)CO)C(=O)C2C(C(=O)O)C3C=CC21O3)c1ccc(OC)cc1 (stereo not given) | -1.71 and -1.79
C[N+](C)(C)CCCCNC(=O)[C@@H]1C[C@@H]2C(=O)N[C@@H](CCCC[N+](C)(C)C)C(=O)N2[C@@H]1c1cccc(OCCO)c1 | 0.556 and 0.0462
CCCC[C@@H]1CN2[C@@H](CC[C@@H](C)[C@@H]2c2ccc(Br)cc2)C(=O)O1 | 0.333 and 0.493

SMILES | composite z-score
CCN1C(=O)[C@H]2[C@H]3[C@H](O)[C@H](O)CC(=NOC)[C@@H]3CC[C@H]2C1=O | -0.422
C=C[C@H](OC)[C@@H](O)c1ccc(OCCO)cc1 | -1.86 and -1.69
COC(=O)C1=C(C)N(Cc2ccccc2)[C@]23O[C@](C(=O)OC)(C(=O)N2[C@@H]1c1ccccc1)[C@@H](c1ccccc1)[C@@H]3C(=O)c1ccccc1 | 0.789 and 0.499
CCOC(=O)[C@@H]1CC=C2CC1C(=O)N1CCC[C@@H]1[C@H]2O[Si](C)(C)C(C)(C)C (stereo not given in full) | -1.16 and -1.46
CCOC(=O)[C@@H]1CC2O[C@]23C[C@@H]1C(=O)N1CCC[C@@H]1[C@H]3O[Si](C)(C)C(C)(C)C (stereo not given in full) | -1.08 and -0.312
Cc1ccc(S(=O)(=O)OC[C@@H]2CN3[C@@H](CC[C@@H](C)[C@@H]3c3ccc(Br)cc3)C(=O)O2)cc1 | 0.246 and 0.663
COC(=O)C1=C(C)N(Cc2ccccc2)[C@]23O[C@](C(=O)OC)(C(=O)N2[C@@H]1c1ccccc1)[C@H]1C(=O)N(c2ccccc2)C(=O)[C@H]13 | 1.18 and 0.445
CCOC(=O)c1ccc(NC(=O)O[C@H]2[C@H](OC(=O)Nc3ccccc3)[C@H](OC(=O)Nc3ccccc3)[C@@H](OC)O[C@@H]2CO)cc1 | 1.44 and 0.73
C[N+](C)(C)CCCCCCNC(=O)[C@H]1C[C@H]2C(=O)N[C@@H](CCCC[N+](C)(C)C)C(=O)N2[C@H]1c1ccc(O)cc1 | -0.2 and -0.619
Cc1ccc(S(=O)(=O)N[C@@H]2COC(=O)CC=C[C@@H](C)[C@@H]3C=C[C@H](O)[C@@H](COC(=O)CC=C[C@H]2C)O3)cc1 | -0.557 and 0.111
CCCNC(=O)OC[C@H]1O[C@H](CCON=C(C)CCC(=O)OC[C@H]2O[C@H](C#Cc3ccccc3)C=C[C@@H]2Oc2ccc(C)cc2)C=C[C@@H]1Oc1ccc(OC)cc1 | -0.0132
C=CCN(CCCC)C(=O)C1N(C(C)(C)CO)C(=O)C2C(C(=O)O)C3C=CC21O3 (stereo not given) | -1.33 and -1.67
C=C[C@@H](C)[C@H](O)c1ccc(O)c2ccccc12 | -0.889 and -2.07
C=CCN(Cc1ccccc1)C(=O)C1N(C(C)(C)CO)C(=O)C2C(C(=O)O)C3C=CC21O3 (stereo not given) | -2.15 and -1.36
C=CC[C@H](O)c1ccc(OCCO)cc1 | -1 and -1.04
C=CCN(C(=O)C(c1cccs1)N(C(=O)/C=C\C(=O)O)c1ccc(CCO)cc1)c1ccc(OC)cc1 (stereo not given) | -1.21 and -2.49
C=CC[C@@H](O)c1ccc(OCCO)cc1 | -1.41 and -2.02
C=CCN(C(=O)C1N(CCCCCCO)C(=O)C2C(C(=O)O)C3C=CC21O3)c1ccc(OC)cc1 (stereo not given) | -2.07 and -1.8
COC(=O)C1=C(C)N(Cc2ccccc2)C2=C(C(=O)c3ccccc3)[C@H](c3ccccc3)[C@@](O)(C(=O)OC)C(=O)N2[C@@H]1c1ccccc1 | 0.98 and 0.272
Cc1ccc(S(=O)(=O)N[C@H]2COC(=O)[C@@H](C)COC(=O)[C@H](C)NC(=O)CC=C[C@H]2C)cc1 | 0.192
